The text below walks through data of PubChem BioAssay (NCI).

Values joined by “and” are separate entries in the source; they are usually repeats but may differ in a detail not shown here. Equal entries are not always repeated. Compounds without any hit were thinned out: in the full panel of roughly 83,000, 20% have a hit.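 In brief: 96-well plates, 48 h treatment, single concentration, percent growth endpoint.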 Some structures have more than one record in an assay (separate samples or runs), and their calls can disagree. Active and inactive are the calls of the source.

The assay has as its system NCI/ADR-RES ovarian. In words: NCI-60 one-dose screen, 48 h (100 = growth as untreated, 0 = no growth, -100 = all killed). Conditions: 10 µM. The procedure: Growth inhibition of the NCI/ADR-RES human […] tumor cell line is measured as a screen for anti-cancer activity. Cells are grown in 96 well plates and exposed to the test compound for 48 hours. Compounds are tested at a single concentration, which is 10^-5 M for most compounds. The reported endpoint is percent growth (GI% or GIPRCNT), where numbers from 0 - 100% represent growth inhibition, and numbers from -100% - 0 represent cell death. For example, a value of 40 represents 60% growth inhibition. A value of 0 means no net growth occurred over the course of the experiment. A value of -40 indicates 40% of cells at the beginning of the experiment died by the end of the experiment. A value of -100 means all cells are dead at the end of the experiment.
NCI-60 Human Tumor Cell Lines Screen was performed using the standard one-dose NCI protocol, which is described in more detail at https://dtp.cancer.gov/discovery_development/nci-60/default.htm.
Compounds with GIPRCNT values below 10 were considered active. Activity score was based on GIPRCNT using the following formula: […]
Score is 0 for GIPRCNT values of 100 or above, 50 for GIPRCNT values of 0, and 100 for GIPRCNT values of -100.
`C[C@@H]1CCC/C=C/[C@H]2C[C@@H](O)C[C@@H]2[C@@H](O)/C=C/C(=O)O1`: the growth was 9.17% (active).
For `C[C@@H]1C[C@H]2C(=O)O[C@@H](C)C(NC(=O)[C@H](Cc3cc(F)cc(F)c3)NC(=O)Nc3ccc(OS(=O)(=O)F)cc3)C(=O)N3CCC[C@H]3C(=O)N3CCO[C@H](C)[C@H]3C(=O)N[C@@H](CO)C(=O)N2C1` (stereo not given in full), the growth was 99.2% (inactive).
`CCCCCCCCCC(=O)N[C@@](C)(CC)C(=O)N1CCC[C@H]1C(=O)N[C@@H](CC(C)C)C(=O)N[C@@](C)(CC)C(=O)N[C@@H](CCC(N)=O)C(=O)N[C@H](CCC(N)=O)C(=O)NC(C)(C)C(=O)NC(C)(C)C(=O)N[C@@H](CCC(N)=O)C(=O)N[C@H](CC(C)C)C(=O)N[C@H](CO)CC(C)C`: the growth was -82.9% (active) and -77% (active).
With `C/C=C\C(=O)O[C@@H]1CC2O[C@@H]3C=C(C)C(=O)C[C@]3(C)[C@]1(C)[C@]21CO1` the figure was -3.97% (active); with `COc1cc2c(O[C@@H]3OC[C@H](O)[C@H](O)[C@H]3O)c3c(c(-c4ccc5c(c4)OCO5)c2cc1OC)C(=O)OC3`, 90.1% (inactive); with `COc1cc(OC)c(S(=O)(=O)N(CCCl)CCCl)cc1C(=O)/C=C/c1ccc(Cl)cc1`, 52.3% (inactive).
With `COc1cc2c(cc1OC)[C@@H]1N(CC2)C(=O)c2ccccc2[C@@]1(C)C(=O)O` the figure was 106% (inactive).
With `COc1cccc2c1cc([N+](=O)[O-])c1c(C(=O)O)cc3c(c12)OCO3` the figure was 107% (inactive); with `C/C=C/CC(C)C(O)[C@H](NC(=O)[C@@H]1CCCN1C(=O)C(C)(C)NC(=O)CCCCCCC)C(=O)N[C@@](C)(CC)C(=O)N[C@@H](CCC(N)=O)C(=O)N[C@H](CCC(N)=O)C(=O)NC(C)(C)C(=O)NC(C)(C)C(=O)N[C@@H](CCC(N)=O)C(=O)N[C@H](CC(C)C)C(=O)N[C@H](CO)CC(C)C` (stereo not given in full), 106% (inactive) and 48.9% (inactive).
As for `CC(=O)O[C@@H]1C[C@H]2O[C@@H]3C=C(C)CC[C@]3(C)[C@]1(C)[C@]21CO1`, the growth was 14.6% (inactive).
With `C=C1[C@@H](C)C2[C@H](Cc3ccccc3)NC(=O)[C@]23[C@H](OC(C)=O)/C=C/[C@@](C)(O)C(=O)[C@@H](C)C/C=C/[C@H]3[C@@H]1O` (stereo not given in full) the figure was 98.5% (inactive).
With `CC1=C(CN(O)C(N)=O)C2=C(C)C3(CC3)[C@@](C)(O)C(=O)C2=C1` the figure was -5.11% (active); with `CC1=C2C(=C[C@@](C)(COC(=O)c3ccc(S(=O)(=O)F)cc3)[C@@H]2OC(=O)c2ccc(S(=O)(=O)F)cc2)C(=O)[C@](C)(O)C12CC2`, 9.12% (active).
For the compound `N#Cc1nc(-c2ccccc2)oc1N1CCC(S(=O)(=O)F)CC1`, the growth is 104% (inactive).
With `CC(=O)O[C@@H]1[C@@H]2O[C@H]2[C@@](C)(O)C(=O)[C@@H](C)C/C=C/[C@H]2[C@@H]3O[C@]3(C)[C@@H](C)C3[C@H](Cc4ccccc4)NC(=O)[C@@]312` (stereo not given in full) the figure was 82% (inactive); with `CC1=C2C(=C[C@@](C)(C=O)[C@@H]2O)C(=O)[C@](C)(O)C12CC2`, 1.41% (active).
Take `CC1=C2C(=C[C@@](C)(COS(C)(=O)=O)[C@@H]2O)C(=O)[C@](C)(O)C12CC2`: the growth was 0.993% (active).
Take `CCC(C)[C@H]1C(=O)O[C@H](C(C)C)C(=O)N(C)[C@@H](C(C)C)C(=O)O[C@H](C(C)C)C(=O)N(C)[C@@H](C(C)C)C(=O)O[C@H](C(C)C)C(=O)N1C` (stereo not given in full): the growth is 5.25% (active).
Turning to `CC1=C2C(=C[C@@](C)(COC(=O)c3ccc(S(=O)(=O)F)cc3)[C@@H]2O)C(=O)[C@](C)(O)C12CC2`, the growth is -3.75% (active).
With `O=C(CCCc1ccc(N(CCCl)CCCl)cc1)OCc1ccccc1` the figure was 93.9% (inactive); with `COc1cc2c(O[C@@H]3OC[C@H](OC(C)=O)[C@H](OC(C)=O)[C@H]3O)c3c(c(-c4ccc5c(c4)OCO5)c2cc1OC)C(=O)OC3`, 37.7% (inactive); with `NC1CCc2cc(O)c(O)cc2C1` (stereo not given), 85.6% (inactive).
As to `COC(=O)[C@H]1[C@@H](O)[C@@]2(O)c3c(OC)cc(OC)cc3O[C@@]2(c2ccc(OC)cc2)[C@@H]1c1ccccc1`, the growth is 0.819% (active).
Consider `C/C=C/CC(C)C(O)[C@H](NC(=O)[C@@H]1CCCN1C(=O)C(C)(C)NC(=O)CCCCCCCCC)C(=O)N[C@@](C)(CC)C(=O)N[C@@H](CCC(N)=O)C(=O)N[C@H](CCC(N)=O)C(=O)NC(C)(C)C(=O)NC(C)(C)C(=O)N[C@@H](CCC(N)=O)C(=O)N[C@H](CC(C)C)C(=O)N[C@H](CO)CC(C)C` (stereo not given in full), for which the growth is 19.7% (inactive) and 35.4% (inactive).
With `CC1=C[C@H]2O[C@@H]3C[C@H]4OC(=O)/C=C\C=C\[C@H]([C@@H](C)O)OCC/C(C)=C/C(=O)OC[C@@]2(CC1)[C@]4(C)[C@]31CO1`, the growth was -20% (active).
With `N#Cc1c(-n2c(Br)c(Br)c3cc(Br)ccc32)[nH]c2c(Br)cc(Br)cc12` the figure was -2.1% (active).
With `CC(C)(O)/C=C/C(=O)[C@](C)(O)[C@H]1[C@H](O)C[C@@]2(C)[C@H]3CC=C4[C@@H](C[C@H](O)C(=O)C4(C)C)[C@]3(C)C(=O)C[C@]12C` the figure was 24.7% (inactive).
With `CN1C(=O)[C@]23SSC1(C)C(=O)N2[C@H]1Nc2ccccc2C1([C@@]12c4ccccc4N[C@@H]1N1C(=O)C4(C)SS[C@]1(C(=O)N4C)[C@H]2O)[C@@H]3O` (stereo not given in full) the figure was -19.4% (active).
As for `CC1=C2C(=O)[C@](C)(CO)C=C2C(=O)[C@](C)(O)C12CC2`, the growth is 5.56% (active).
With `CN(CCF)/N=N/c1nc[nH]c1C(N)=O` the figure was 32.5% (inactive).
For `CC1=C(CN(O)C(N)=O)C2=C(C)C3(CC3)[C@](C)(O)C(=O)C2=C1`, the growth is 15.9% (inactive).
With `CC1=C[C@H]2O[C@@H]3C[C@H]4OC(=O)/C=C\C=C\[C@H]([C@@H](C)O)OCC[C@@H](C)[C@H](O)C(=O)OC[C@@]2(CC1)[C@]4(C)[C@]31CO1` the figure was -24.9% (active); with `CC1=C(CCC=NNC(N)=O)C2=C(C)C3(CC3)[C@@](C)(O)C(=O)C2=C1`, -18.1% (active); with `C/C=C/CC(C)C(O)[C@H](NC(=O)[C@@H]1CCCN1C(=O)C(C)(C)NC(=O)CCCCCCCCC)C(=O)NC(C)(C)C(=O)N[C@@H](CCC(N)=O)C(=O)N[C@H](CCC(N)=O)C(=O)NC(C)(C)C(=O)NC(C)(C)C(=O)N[C@@H](CCC(N)=O)C(=O)N[C@H](CC(C)C)C(=O)N[C@H](CO)CC(C)C` (stereo not given in full), 51.1% (inactive) and 4.23% (active).
For `Cc1ccc(CNc2nc3ccc(OC/C(=C/F)CN)cc3o2)cn1`, the growth was 102% (inactive).
Take `CC(C)=CCc1c2c(c(O)c3c1O[C@]14C(=C[C@@H]5C[C@H]1C(C)(C)O[C@@]4(C/C=C(/C)C(=O)O)C5=O)C3=O)C=CC(C)(C)O2`: the growth is 4.39% (active).
With `COc1cc(C)c(-c2ccc(OC)c(=O)cc2C)c(OC)c1OC` the figure was -11.5% (active) and 107% (inactive); with `COC1[C@@H]2C[C@H]3C(C)(C)O[C@@](C/C=C(/C)C(=O)O)(C2=O)[C@]32Oc3c(CC=C(C)C)c4c(c(O)c3C(=O)[C@H]12)C=CC(C)(C)O4` (stereo not given in full), -10.9% (active).
With `C/C=C/CC(C)C(O)[C@H](NC(=O)[C@@H]1CCCN1C(=O)C(C)(C)NC(=O)CCCCCCCCC)C(=O)N[C@@](C)(CC)C(=O)N[C@@H](CCC(N)=O)C(=O)N[C@H](CCC(N)=O)C(=O)NC(C)(C)C(=O)N[C@@](C)(CC)C(=O)N[C@@H](CCC(N)=O)C(=O)N[C@H](CC(C)C)C(=O)N[C@H](CO)CC(C)C` (stereo not given in full) the figure was 106% (inactive) and -38.7% (active); with `CC1=C[C@H]2O[C@@H]3C[C@@H](O)[C@](C)([C@@]2(C)CC1)[C@@]31CO1`, 36.1% (inactive).
